Test results published in the supplement of paper PMC11732987, “Enantioselective OTUD7B fragment discovery through chemoproteomics screening and high-throughput optimisation” (Communications Chemistry, 2025).

What was measured:
Assay in all cases: log2 ratio of Biotin-Ahx-Ub-VS probe labelling (fragment/DMSO); higher = less target engagement (more negative = stronger competition), active = hit call of the paper (q ≤ 0.05, log2 ratio ≤ -1)
Details in all cases: compound concentration: 200 uM; treatment time: 3 h
USP42 = biological target: T1, USP42 (UniProt Q9H9J4)
T1 sequence (whole entry): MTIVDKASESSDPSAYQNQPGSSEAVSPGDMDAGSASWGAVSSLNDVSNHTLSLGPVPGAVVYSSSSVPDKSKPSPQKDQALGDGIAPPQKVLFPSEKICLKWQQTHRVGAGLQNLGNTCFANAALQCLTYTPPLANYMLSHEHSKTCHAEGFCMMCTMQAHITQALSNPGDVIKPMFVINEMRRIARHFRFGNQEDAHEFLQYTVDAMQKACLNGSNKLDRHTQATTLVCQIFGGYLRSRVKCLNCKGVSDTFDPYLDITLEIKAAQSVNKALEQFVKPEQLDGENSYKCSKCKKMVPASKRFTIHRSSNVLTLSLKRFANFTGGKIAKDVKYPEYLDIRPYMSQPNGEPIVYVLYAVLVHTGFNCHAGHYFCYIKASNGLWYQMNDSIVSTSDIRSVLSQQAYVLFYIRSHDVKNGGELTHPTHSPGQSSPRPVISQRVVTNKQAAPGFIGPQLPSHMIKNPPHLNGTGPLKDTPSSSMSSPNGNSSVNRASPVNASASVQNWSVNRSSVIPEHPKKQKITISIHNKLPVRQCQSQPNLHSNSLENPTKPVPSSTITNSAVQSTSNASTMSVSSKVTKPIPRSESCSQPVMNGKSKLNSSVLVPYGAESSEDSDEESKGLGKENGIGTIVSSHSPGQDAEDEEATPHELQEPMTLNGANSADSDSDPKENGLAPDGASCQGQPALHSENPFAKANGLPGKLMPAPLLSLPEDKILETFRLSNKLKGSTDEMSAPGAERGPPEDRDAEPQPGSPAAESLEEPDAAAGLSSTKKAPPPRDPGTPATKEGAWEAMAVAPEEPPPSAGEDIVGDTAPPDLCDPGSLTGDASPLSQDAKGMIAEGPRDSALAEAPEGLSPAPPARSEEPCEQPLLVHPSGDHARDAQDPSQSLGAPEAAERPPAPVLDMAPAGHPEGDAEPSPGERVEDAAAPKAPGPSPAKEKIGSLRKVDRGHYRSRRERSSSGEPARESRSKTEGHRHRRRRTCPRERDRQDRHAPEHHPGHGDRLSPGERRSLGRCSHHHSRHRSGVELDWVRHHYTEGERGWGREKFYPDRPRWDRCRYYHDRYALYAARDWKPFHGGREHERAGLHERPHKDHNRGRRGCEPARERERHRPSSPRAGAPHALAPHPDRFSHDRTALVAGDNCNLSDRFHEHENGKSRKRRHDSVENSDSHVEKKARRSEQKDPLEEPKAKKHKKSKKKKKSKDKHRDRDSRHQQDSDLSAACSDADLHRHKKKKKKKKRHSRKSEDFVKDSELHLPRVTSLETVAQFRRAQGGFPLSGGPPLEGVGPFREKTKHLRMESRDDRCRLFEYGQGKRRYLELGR
Method in brief: (§1)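 Labelled DUBs from HEK293T lysate were NeutrAvidin-enriched, digested with LysC and trypsin, and run by diaPASEF LC-MS/MS. Before that, each 495 µg sample in Tris/CHAPS/IGEPAL buffer with protease inhibitors was treated in triplicate with fragment at 200 µM or vehicle for 3 h, then with Biotin-Ahx-Ub-VS at 0.5 µM final for 1 h. Values are average log2 ratios of fragment over vehicle by unpaired t-test, based on global-median-normalised Spectronaut label-free quantities from proteins with ≥2 unique peptides.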

USP46 = USP46 (UniProt P62068)
USP46, sequence (P62068 whole entry): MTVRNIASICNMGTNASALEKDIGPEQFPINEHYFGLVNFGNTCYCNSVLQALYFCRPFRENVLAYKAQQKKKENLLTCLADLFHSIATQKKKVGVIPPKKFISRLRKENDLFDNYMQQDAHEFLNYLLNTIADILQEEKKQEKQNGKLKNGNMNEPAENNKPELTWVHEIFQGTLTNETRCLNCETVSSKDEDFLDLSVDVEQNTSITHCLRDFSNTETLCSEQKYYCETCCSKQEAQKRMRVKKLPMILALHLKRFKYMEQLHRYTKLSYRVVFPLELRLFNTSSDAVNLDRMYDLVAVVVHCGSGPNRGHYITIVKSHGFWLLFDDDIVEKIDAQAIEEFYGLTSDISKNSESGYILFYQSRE
Method in brief: as §1

USP47 = biological target: T2, USP47 (UniProt Q96K76)
T2 sequence (whole entry): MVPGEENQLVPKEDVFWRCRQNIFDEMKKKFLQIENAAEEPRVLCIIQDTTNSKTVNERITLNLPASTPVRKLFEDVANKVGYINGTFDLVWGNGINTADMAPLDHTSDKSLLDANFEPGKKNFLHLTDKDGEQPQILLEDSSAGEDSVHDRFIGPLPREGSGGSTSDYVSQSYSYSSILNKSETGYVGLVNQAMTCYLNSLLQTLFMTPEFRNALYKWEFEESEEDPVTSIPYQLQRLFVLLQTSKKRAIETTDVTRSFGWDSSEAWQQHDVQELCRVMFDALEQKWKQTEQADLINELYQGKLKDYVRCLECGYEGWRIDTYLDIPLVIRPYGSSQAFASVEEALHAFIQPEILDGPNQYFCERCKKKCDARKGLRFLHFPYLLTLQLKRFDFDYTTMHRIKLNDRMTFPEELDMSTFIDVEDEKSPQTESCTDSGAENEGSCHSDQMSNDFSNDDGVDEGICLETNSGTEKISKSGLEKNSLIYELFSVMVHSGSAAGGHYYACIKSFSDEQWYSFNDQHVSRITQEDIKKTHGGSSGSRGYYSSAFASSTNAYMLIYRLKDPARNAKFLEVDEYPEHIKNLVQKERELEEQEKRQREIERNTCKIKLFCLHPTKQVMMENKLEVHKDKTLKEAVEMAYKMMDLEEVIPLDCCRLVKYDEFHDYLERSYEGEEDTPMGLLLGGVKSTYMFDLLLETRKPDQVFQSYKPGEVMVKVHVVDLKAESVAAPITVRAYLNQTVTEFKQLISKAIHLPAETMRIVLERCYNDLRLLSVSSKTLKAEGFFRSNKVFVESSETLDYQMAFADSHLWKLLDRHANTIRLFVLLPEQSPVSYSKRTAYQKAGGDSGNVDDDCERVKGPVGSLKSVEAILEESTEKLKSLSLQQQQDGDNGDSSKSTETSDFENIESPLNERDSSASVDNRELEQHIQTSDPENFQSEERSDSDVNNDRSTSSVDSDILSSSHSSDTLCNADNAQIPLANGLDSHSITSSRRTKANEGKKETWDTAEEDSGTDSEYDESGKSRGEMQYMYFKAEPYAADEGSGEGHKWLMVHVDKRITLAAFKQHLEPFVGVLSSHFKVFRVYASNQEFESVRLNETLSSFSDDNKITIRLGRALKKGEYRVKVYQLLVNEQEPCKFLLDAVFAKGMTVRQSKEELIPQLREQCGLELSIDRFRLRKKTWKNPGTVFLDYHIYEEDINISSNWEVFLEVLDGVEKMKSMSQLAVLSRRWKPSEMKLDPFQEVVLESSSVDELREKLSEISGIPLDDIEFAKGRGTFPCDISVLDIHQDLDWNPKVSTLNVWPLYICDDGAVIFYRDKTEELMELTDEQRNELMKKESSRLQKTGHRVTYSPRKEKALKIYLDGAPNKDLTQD
Method in brief: as §1

USP48 = biological target: T3, USP48 (UniProt Q86UV5)
T3 sequence (whole entry): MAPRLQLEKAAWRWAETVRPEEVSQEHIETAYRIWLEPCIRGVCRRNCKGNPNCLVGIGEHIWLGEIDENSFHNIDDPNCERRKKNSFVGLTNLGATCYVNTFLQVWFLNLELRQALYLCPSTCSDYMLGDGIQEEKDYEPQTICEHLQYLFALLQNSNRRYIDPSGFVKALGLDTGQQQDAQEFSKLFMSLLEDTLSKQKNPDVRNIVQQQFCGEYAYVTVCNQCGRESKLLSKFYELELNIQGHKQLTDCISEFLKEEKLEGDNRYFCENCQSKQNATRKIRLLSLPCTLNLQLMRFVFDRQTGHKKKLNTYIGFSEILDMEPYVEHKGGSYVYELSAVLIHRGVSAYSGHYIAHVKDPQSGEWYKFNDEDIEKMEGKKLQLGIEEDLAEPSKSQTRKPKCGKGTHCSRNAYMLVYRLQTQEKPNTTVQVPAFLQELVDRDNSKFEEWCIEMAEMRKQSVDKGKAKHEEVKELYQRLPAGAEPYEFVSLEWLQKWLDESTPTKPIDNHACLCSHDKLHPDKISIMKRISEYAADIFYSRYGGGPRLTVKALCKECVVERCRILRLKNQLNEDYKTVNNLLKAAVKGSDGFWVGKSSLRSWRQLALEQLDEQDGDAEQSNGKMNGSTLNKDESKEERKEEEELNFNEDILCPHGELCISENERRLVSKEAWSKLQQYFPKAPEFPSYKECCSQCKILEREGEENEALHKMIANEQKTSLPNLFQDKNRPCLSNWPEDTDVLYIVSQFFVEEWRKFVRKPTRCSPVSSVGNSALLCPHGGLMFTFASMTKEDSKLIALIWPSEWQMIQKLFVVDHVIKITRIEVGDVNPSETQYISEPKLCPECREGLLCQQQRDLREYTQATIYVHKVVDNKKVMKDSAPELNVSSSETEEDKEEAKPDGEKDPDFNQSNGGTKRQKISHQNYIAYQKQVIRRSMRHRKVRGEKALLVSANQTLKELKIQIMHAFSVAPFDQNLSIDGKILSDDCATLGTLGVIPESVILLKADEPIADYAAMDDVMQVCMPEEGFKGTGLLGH
Method in brief: as §1

USP5 = biological target: T4, USP5 (UniProt P45974)
T4 sequence (whole entry): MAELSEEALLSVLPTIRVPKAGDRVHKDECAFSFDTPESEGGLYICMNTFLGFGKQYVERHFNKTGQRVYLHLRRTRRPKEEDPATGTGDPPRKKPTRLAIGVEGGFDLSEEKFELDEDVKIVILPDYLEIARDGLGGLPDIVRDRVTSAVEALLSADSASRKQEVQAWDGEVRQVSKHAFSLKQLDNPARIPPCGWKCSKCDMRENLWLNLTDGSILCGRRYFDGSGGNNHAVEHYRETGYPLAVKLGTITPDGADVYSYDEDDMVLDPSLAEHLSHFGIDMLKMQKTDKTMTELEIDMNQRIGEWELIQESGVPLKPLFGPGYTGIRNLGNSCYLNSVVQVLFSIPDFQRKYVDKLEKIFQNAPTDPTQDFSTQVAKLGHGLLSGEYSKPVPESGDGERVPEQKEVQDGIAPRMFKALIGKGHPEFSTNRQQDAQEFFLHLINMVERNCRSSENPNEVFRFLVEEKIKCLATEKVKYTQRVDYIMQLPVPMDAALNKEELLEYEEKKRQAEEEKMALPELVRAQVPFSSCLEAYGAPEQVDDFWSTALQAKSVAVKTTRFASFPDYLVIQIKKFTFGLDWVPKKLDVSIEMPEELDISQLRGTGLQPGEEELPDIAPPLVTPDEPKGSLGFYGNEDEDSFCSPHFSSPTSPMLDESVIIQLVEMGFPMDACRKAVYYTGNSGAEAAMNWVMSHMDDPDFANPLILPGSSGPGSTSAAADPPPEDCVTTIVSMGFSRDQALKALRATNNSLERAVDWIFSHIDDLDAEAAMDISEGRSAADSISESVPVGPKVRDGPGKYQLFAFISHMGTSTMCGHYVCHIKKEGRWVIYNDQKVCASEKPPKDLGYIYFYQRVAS
Method in brief: as §1

USP54 = USP54 (UniProt Q70EL1)
USP54, sequence (Q70EL1 whole entry): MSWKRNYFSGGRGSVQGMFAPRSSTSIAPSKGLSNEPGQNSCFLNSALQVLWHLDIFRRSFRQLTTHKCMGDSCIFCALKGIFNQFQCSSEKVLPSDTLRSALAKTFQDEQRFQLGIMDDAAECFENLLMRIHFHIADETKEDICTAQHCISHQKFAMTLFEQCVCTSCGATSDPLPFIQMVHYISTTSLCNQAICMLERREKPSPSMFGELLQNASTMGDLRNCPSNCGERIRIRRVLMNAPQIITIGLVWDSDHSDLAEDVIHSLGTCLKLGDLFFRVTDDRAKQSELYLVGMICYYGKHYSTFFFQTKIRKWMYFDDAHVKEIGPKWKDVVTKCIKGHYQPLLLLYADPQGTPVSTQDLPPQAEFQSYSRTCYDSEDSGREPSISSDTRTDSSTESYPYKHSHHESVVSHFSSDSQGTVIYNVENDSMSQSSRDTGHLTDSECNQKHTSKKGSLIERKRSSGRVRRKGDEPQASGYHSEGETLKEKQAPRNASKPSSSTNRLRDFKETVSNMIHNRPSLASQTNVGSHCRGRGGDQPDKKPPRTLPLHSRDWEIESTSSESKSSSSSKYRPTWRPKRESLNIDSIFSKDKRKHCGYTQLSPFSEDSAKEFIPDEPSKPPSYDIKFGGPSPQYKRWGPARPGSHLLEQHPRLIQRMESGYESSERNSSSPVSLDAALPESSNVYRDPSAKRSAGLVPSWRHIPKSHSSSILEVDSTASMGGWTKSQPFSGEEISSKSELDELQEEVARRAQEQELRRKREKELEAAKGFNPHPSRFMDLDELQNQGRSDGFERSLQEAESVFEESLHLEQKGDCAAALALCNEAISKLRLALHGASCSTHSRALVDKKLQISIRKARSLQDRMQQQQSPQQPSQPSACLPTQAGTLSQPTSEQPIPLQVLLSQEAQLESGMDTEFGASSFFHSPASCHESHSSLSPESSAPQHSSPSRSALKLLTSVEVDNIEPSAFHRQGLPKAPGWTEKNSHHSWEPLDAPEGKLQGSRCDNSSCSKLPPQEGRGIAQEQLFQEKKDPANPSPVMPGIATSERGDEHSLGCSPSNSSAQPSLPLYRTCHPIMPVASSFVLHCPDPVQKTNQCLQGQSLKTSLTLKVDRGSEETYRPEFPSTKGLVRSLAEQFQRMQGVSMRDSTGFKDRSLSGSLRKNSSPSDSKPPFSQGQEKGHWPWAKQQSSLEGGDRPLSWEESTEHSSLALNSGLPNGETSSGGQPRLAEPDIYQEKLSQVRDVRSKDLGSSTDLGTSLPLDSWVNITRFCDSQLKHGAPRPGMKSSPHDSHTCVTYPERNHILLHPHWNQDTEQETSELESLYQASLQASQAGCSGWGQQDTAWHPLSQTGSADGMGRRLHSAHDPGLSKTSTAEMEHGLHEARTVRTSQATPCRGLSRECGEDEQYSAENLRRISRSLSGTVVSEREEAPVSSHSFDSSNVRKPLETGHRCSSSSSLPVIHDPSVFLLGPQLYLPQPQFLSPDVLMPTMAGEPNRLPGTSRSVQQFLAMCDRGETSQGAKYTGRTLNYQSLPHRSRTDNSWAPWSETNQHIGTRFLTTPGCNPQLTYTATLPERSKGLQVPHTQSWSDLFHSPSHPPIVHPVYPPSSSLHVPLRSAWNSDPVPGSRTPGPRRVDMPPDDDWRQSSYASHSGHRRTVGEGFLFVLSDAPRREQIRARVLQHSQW
Method in brief: as §1

USP7 = USP7 (UniProt Q93009)
USP7, sequence (Q93009 whole entry, looked up): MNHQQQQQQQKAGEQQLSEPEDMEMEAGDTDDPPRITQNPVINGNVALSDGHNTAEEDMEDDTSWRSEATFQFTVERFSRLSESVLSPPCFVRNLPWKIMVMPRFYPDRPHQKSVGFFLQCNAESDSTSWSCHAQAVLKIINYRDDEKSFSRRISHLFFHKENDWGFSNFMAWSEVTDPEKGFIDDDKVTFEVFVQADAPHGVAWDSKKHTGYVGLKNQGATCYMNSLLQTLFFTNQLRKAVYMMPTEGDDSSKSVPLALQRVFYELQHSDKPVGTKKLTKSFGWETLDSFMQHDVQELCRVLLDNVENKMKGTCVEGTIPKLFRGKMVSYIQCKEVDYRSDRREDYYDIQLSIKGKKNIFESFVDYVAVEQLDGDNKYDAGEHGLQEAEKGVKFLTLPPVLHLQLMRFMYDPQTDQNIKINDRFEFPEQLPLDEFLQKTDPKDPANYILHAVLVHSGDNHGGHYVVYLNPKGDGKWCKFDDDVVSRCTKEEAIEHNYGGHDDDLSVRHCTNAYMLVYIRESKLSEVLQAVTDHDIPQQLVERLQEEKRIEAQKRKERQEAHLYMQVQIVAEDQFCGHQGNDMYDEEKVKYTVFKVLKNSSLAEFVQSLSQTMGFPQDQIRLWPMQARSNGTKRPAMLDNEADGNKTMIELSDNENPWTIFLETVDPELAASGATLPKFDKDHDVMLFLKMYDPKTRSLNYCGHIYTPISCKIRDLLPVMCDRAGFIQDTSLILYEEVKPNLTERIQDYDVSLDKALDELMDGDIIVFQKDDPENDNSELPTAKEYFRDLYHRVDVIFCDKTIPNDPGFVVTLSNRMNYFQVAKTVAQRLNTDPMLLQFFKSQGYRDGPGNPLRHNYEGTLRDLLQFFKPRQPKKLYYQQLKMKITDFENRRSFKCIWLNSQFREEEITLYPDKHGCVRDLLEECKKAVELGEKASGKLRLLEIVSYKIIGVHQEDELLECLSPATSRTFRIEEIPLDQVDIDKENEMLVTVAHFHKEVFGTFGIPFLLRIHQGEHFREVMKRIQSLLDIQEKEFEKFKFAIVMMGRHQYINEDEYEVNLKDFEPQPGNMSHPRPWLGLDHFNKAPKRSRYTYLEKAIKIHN
Method in brief: as §1

USP8 = biological target: T5, USP8 (UniProt P40818)
T5 sequence (whole entry): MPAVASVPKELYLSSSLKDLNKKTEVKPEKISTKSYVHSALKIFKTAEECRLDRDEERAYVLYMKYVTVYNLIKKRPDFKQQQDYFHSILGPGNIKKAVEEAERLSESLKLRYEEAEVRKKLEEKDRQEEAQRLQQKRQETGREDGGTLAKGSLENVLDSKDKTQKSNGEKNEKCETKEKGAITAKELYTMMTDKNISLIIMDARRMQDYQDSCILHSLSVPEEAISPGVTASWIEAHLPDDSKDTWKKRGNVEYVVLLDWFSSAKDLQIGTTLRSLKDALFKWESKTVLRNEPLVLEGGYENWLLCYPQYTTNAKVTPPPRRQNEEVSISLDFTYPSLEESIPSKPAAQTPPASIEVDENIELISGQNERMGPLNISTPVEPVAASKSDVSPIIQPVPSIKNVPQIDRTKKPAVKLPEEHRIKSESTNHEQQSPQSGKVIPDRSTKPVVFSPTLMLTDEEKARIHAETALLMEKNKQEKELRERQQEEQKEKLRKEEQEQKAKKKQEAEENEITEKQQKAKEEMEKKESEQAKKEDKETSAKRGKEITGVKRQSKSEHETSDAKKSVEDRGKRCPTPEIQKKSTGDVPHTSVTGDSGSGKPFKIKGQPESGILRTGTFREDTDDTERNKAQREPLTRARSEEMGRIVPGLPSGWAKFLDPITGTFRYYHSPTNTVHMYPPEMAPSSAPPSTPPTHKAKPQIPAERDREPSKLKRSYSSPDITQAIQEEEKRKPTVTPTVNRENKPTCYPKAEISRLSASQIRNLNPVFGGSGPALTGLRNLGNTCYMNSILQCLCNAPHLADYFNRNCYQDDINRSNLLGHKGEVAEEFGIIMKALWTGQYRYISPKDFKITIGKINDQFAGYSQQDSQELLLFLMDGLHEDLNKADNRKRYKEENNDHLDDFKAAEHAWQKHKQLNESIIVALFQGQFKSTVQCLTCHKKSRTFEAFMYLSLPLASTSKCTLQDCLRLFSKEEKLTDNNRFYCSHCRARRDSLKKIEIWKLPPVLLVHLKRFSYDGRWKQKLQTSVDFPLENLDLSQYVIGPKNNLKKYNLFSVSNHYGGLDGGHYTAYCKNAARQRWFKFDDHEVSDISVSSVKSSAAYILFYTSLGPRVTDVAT
Method in brief: as §1

Measured: log2 ratio of Biotin-Ahx-Ub-VS probe labelling

O=C(CCl)N1CCC2(CCC(O)CC2)CC1
inactive: USP42 0.175 | USP46 0.0165 | USP47 -0.0514 | USP48 -0.0801 | USP5 0.218 | USP54 0.833 | USP7 -0.00495 | USP8 -0.382
